The panel holds about 83,000 compounds, 20% with a hit somewhere; the sample as a whole holds those more often.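 Method: cells in 96-well plates; compound added at one concentration; 48 h incubation; percent growth measured; values under 10 scored active.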 Active and inactive are the calls of the source.
Key:
Test in all cases: NCI-60 one-dose screen, 48 h (100 = growth as untreated, 0 = no growth, -100 = all killed)
Details in all cases: 10 µM unless noted
HCT-15 colon = tested on: HCT-15 colon
HT29 colon = tested on: HT29 colon
SNB-75 CNS = tested on: SNB-75 CNS
SNB-19 CNS = tested on: SNB-19 CNS
U251 CNS = tested on: U251 CNS
PC-3 prostate = tested on: PC-3 prostate
SK-MEL-5 melanoma = tested on: SK-MEL-5 melanoma
UACC-62 melanoma = tested on: UACC-62 melanoma
SK-MEL-28 melanoma = tested on: SK-MEL-28 melanoma
SK-MEL-2 melanoma = tested on: SK-MEL-2 melanoma
EKVX NSCLC = tested on: EKVX NSCLC
SN12C renal = tested on: SN12C renal
UO-31 renal = tested on: UO-31 renal
TK-10 renal = tested on: TK-10 renal
ACHN renal = tested on: ACHN renal
CAKI-1 renal = tested on: CAKI-1 renal
A498 renal = tested on: A498 renal
CCRF-CEM leukemia = tested on: CCRF-CEM leukemia
MOLT-4 leukemia = tested on: MOLT-4 leukemia
LOX IMVI melanoma = tested on: LOX IMVI melanoma

Measured: growth

Cc1cc2nc3c4cc(N)ccc4n(CCN(C)C)c3nc2cc1C
inactive: HT29 colon 14.3% | SNB-75 CNS 20.1% | SNB-19 CNS 13.2% | U251 CNS 16.2% | PC-3 prostate 21.8% | SK-MEL-5 melanoma 21.8% | SK-MEL-28 melanoma 13.3% | SK-MEL-2 melanoma 17.6% | EKVX NSCLC 16.8% | TK-10 renal 41.3% | A498 renal 46.3% | CCRF-CEM leukemia 23.8%
active: HCT-15 colon -24% | UACC-62 melanoma 6.43% | SN12C renal 8.2% | UO-31 renal -6.21% | ACHN renal -9.44% | CAKI-1 renal -3% | MOLT-4 leukemia 3.65%

COc1cc2nc(Cl)nc(Nc3cccc(C(=O)/C=C/c4ccc(Cl)cc4)c3)c2cc1OC
inactive: HT29 colon 19.6% | SNB-75 CNS 81.3% | SNB-19 CNS 54.6% | U251 CNS 50.7% | PC-3 prostate 56% | SK-MEL-5 melanoma 83.9% | UACC-62 melanoma 62.8% | SK-MEL-28 melanoma 74.2% | SK-MEL-2 melanoma 96.4% | EKVX NSCLC 71.7% | SN12C renal 70.5% | UO-31 renal 57.1% | TK-10 renal 149% | ACHN renal 56% | CAKI-1 renal 51.9% | A498 renal 77.3% | CCRF-CEM leukemia 19.4% | MOLT-4 leukemia 33.5%
active: HCT-15 colon 2.93%

Cc1csc(Nc2nc(-c3cccc(Br)c3)nc(C(Cl)(Cl)Cl)n2)n1
inactive: HCT-15 colon 59.3% | HT29 colon 18.9% | SNB-75 CNS 52.5% | SNB-19 CNS 39.8% | U251 CNS 35.8% | PC-3 prostate 48.9% | SK-MEL-5 melanoma 91.1% | UACC-62 melanoma 60.5% | SK-MEL-28 melanoma 47% | SK-MEL-2 melanoma 104% | EKVX NSCLC 22.8% | SN12C renal 78.5% | UO-31 renal 49.4% | TK-10 renal 49.9% | CAKI-1 renal 21.6% | A498 renal 31.5% | CCRF-CEM leukemia 91.4% | MOLT-4 leukemia 80.7%
active: ACHN renal 0.817%

NC1=NN(c2ccccc2)C(=O)/C1=C/c1ccc(Cl)cc1
inactive: HCT-15 colon 99.4% | HT29 colon 102% | SNB-75 CNS 105% | SNB-19 CNS 96.9% | U251 CNS 98.1% | PC-3 prostate 82.8% | SK-MEL-5 melanoma 101% | UACC-62 melanoma 81.2% | SK-MEL-28 melanoma 95% | SK-MEL-2 melanoma 96.2% | EKVX NSCLC 96% | SN12C renal 94.6% | UO-31 renal 78.3% | TK-10 renal 91.2% | ACHN renal 93.9% | CAKI-1 renal 97% | A498 renal 99.7% | CCRF-CEM leukemia 101% | MOLT-4 leukemia 102%

CC1c2ccccc2N(S(=O)(=O)c2ccccc2)C1C (centres undefined)
inactive: HCT-15 colon 70.5% | HT29 colon 67.8% | SNB-75 CNS 86% | SNB-19 CNS 91.5% | U251 CNS 88% | PC-3 prostate 81.4% | SK-MEL-5 melanoma 89.2% | UACC-62 melanoma 71.6% | SK-MEL-28 melanoma 92.1% | SK-MEL-2 melanoma 76.5% | EKVX NSCLC 92.5% | SN12C renal 105% | UO-31 renal 75.7% | TK-10 renal 100% | ACHN renal 93.6% | CAKI-1 renal 74.5% | A498 renal 104% | CCRF-CEM leukemia 78.2% | MOLT-4 leukemia 75.1%

CC(=O)Cc1nsc(NC(=O)c2ccoc2COc2ccccc2)n1
inactive: HCT-15 colon 105% | HT29 colon 107% | SNB-75 CNS 99.4% | SNB-19 CNS 93.6% | U251 CNS 96.5% | PC-3 prostate 89.9% | SK-MEL-5 melanoma 101% | UACC-62 melanoma 93% | SK-MEL-28 melanoma 103% | SK-MEL-2 melanoma 107% | EKVX NSCLC 91.1% | SN12C renal 90.2% | UO-31 renal 77.1% | TK-10 renal 107% | ACHN renal 99.7% | CAKI-1 renal 99.8% | A498 renal 97.4% | CCRF-CEM leukemia 93.2% | MOLT-4 leukemia 106%

CCN1CCN(C(=O)[C@@]2(C)CC[C@]3(C)CC[C@]4(C)C(=CC(=O)[C@@H]5[C@@]6(C)CC[C@H](OCCC#N)C(C)(C)[C@@H]6CC[C@]54C)[C@@H]3C2)CC1
inactive: HCT-15 colon 69.5% | HT29 colon 42.6% | SNB-75 CNS 59.9% | SNB-19 CNS 103% | U251 CNS 64.2% | PC-3 prostate 72.1% | SK-MEL-5 melanoma 90.2% | UACC-62 melanoma 87.1% | SK-MEL-28 melanoma 67.7% | SK-MEL-2 melanoma 93.5% | EKVX NSCLC 85.7% | SN12C renal 83.1% | UO-31 renal 69.8% | TK-10 renal 93.4% | ACHN renal 98.3% | CAKI-1 renal 80.2% | A498 renal 101% | CCRF-CEM leukemia 63.4% | MOLT-4 leukemia 62.8%

COC(=O)[C@]12CC[C@@H](C(=O)/C=C/c3cccnc3)[C@@H]1[C@H]1CC[C@@H]3[C@@]4(C)C/C(=C/c5cccnc5)C(=O)C(C)(C)[C@@H]4CC[C@@]3(C)[C@]1(C)CC2
active: HCT-15 colon -46.2% | HT29 colon -45.5% | SNB-75 CNS -98.7% | SNB-19 CNS -87.6% | U251 CNS -87.9% | PC-3 prostate -14.1% | SK-MEL-5 melanoma -98.9% | UACC-62 melanoma -67.9% | SK-MEL-28 melanoma -96.3% | SK-MEL-2 melanoma -61.1% | EKVX NSCLC -76.3% | SN12C renal -77.8% | UO-31 renal -100% | TK-10 renal -60.5% | ACHN renal -100% | CAKI-1 renal -78.7% | A498 renal -91.2% | CCRF-CEM leukemia 0.953% | MOLT-4 leukemia -31.3%

C[C@H]1[C@@H]2[C@H]3CC[C@@H]4[C@@]5(C)Cc6c([nH]c7ccccc67)C(C)(C)[C@@H]5CC[C@@]4(C)[C@]3(C)CC[C@]23CO[C@]1(C)[C@@H](C(=O)/C=C/c1ccccn1)C3
inactive: HCT-15 colon 85.9% | HT29 colon 82.6% | SNB-75 CNS 90.9% | SNB-19 CNS 85.6% | U251 CNS 81.7% | PC-3 prostate 60.3% | SK-MEL-5 melanoma 88.5% | UACC-62 melanoma 79% | SK-MEL-28 melanoma 97.4% | SK-MEL-2 melanoma 115% | EKVX NSCLC 102% | SN12C renal 87.1% | UO-31 renal 60.4% | TK-10 renal 123% | ACHN renal 92.4% | CAKI-1 renal 63% | A498 renal 101% | CCRF-CEM leukemia 63% | MOLT-4 leukemia 78.8%

C=C(C)[C@@H]1CC[C@]2(C=NCCCNCCCCNCCCN)CC[C@]3(C)[C@H](CC[C@@H]4[C@@]5(C)CCCNC(C)(C)[C@@H]5CC[C@]43C)[C@@H]12
inactive: HCT-15 colon 82.6% | HT29 colon 39% | SNB-75 CNS 114% | SNB-19 CNS 88.3% | U251 CNS 91.6% | PC-3 prostate 85.9% | SK-MEL-5 melanoma 96% | UACC-62 melanoma 100% | SK-MEL-28 melanoma 111% | SK-MEL-2 melanoma 132% | EKVX NSCLC 102% | SN12C renal 91.1% | UO-31 renal 92.1% | TK-10 renal 120% | ACHN renal 105% | CAKI-1 renal 80.6% | A498 renal 95.6% | CCRF-CEM leukemia 94.4% | MOLT-4 leukemia 93.4%

CC(C)=CCC[C@](C)(O)[C@H]1CC[C@]2(C)[C@@H]1CC[C@@H]1[C@@]3(C)C/C(=C/c4ccc(Br)cc4)C(=O)C(C)(C)[C@@H]3CC[C@]12C
inactive: HCT-15 colon 85.4% | HT29 colon 77% | SNB-19 CNS 95.2% | U251 CNS 86.9% | PC-3 prostate 70.5% | SK-MEL-5 melanoma 96.8% | UACC-62 melanoma 78.6% | SK-MEL-28 melanoma 100% | SK-MEL-2 melanoma 113% | EKVX NSCLC 94.3% | SN12C renal 88% | UO-31 renal 70.4% | TK-10 renal 130% | ACHN renal 98.1% | CAKI-1 renal 64.7% | A498 renal 80.8% | CCRF-CEM leukemia 83.4% | MOLT-4 leukemia 84.1%
active: SNB-75 CNS -50.3%

COc1ccc(/C=C2\N=C(c3ccccc3)N(c3cc(OC)c(OC)cc3C(=O)N3N=C(C)CC3=O)C2=O)cc1
inactive: HCT-15 colon 90% | HT29 colon 99.7% | SNB-75 CNS 87.6% | SNB-19 CNS 99.5% | U251 CNS 102% | PC-3 prostate 89.4% | SK-MEL-5 melanoma 77.3% | UACC-62 melanoma 65.5% | SK-MEL-28 melanoma 95.2% | SK-MEL-2 melanoma 91.1% | SN12C renal 93.7% | UO-31 renal 68.9% | TK-10 renal 113% | ACHN renal 93.2% | CAKI-1 renal 92.3% | A498 renal 50.8% | MOLT-4 leukemia 57.9%

Cn1c(=O)c2c(ncn2CCC(=O)Nc2ccc(F)cc2)n(C)c1=O
inactive: HCT-15 colon 106% | HT29 colon 94% | SNB-75 CNS 91.5% | SNB-19 CNS 102% | U251 CNS 98.4% | PC-3 prostate 80.9% | SK-MEL-5 melanoma 111% | LOX IMVI melanoma 97.9% | SK-MEL-28 melanoma 114% | SK-MEL-2 melanoma 104% | EKVX NSCLC 101% | SN12C renal 105% | UO-31 renal 90% | TK-10 renal 95% | ACHN renal 110% | CAKI-1 renal 92.9% | A498 renal 103% | CCRF-CEM leukemia 97.5% | MOLT-4 leukemia 101%

COc1cc(-c2cc(-c3nc4cc(Cl)c(Cl)cc4[nH]3)[nH]n2)cc(OC)c1OC
inactive: HCT-15 colon 52% | HT29 colon 72.6% | SNB-75 CNS 70.4% | SNB-19 CNS 78.1% | U251 CNS 75.7% | SK-MEL-5 melanoma 19.6% | UACC-62 melanoma 24.1% | SK-MEL-28 melanoma 47.6% | SK-MEL-2 melanoma 86.5% | SN12C renal 69.7% | UO-31 renal 43.2% | TK-10 renal 107% | ACHN renal 46.8% | CAKI-1 renal 84.6% | A498 renal 67.4%
active: PC-3 prostate 5.57%

COC(=O)[C@]12CC[C@@H](C)[C@H](C)[C@@H]1C1=CC[C@@H]3[C@@]4(C)CC(=O)[C@H](OC(=O)c5ccco5)[C@@]5(C)COC(=C45)C[C@@]3(C)[C@]1(C)CC2
inactive: HCT-15 colon 24.1% | HT29 colon 20.1% | SNB-75 CNS 41.7% | SNB-19 CNS 40.4% | U251 CNS 24.9% | PC-3 prostate 17.3% | SK-MEL-28 melanoma 33% | EKVX NSCLC 35.6% | SN12C renal 36% | UO-31 renal 29.3% | TK-10 renal 38.5% | ACHN renal 25.9% | CAKI-1 renal 28.7% | A498 renal 13.1% | CCRF-CEM leukemia 25.1% | MOLT-4 leukemia 24.4%
active: SK-MEL-5 melanoma -46.1% | LOX IMVI melanoma 6.2% | SK-MEL-2 melanoma 8.78%

Cc1ccc(C)c2c1CCC2C(C)C (centres undefined)
inactive: HCT-15 colon 109% | HT29 colon 105% | SNB-75 CNS 88.4% | SNB-19 CNS 101% | U251 CNS 96.7% | PC-3 prostate 90.1% | SK-MEL-5 melanoma 98.5% | LOX IMVI melanoma 96% | SK-MEL-28 melanoma 103% | SK-MEL-2 melanoma 110% | EKVX NSCLC 102% | SN12C renal 98.6% | UO-31 renal 88.5% | TK-10 renal 95.6% | ACHN renal 97.3% | CAKI-1 renal 95.8% | A498 renal 110% | CCRF-CEM leukemia 93.5% | MOLT-4 leukemia 86.4%
